Drawing on PubChem BioAssay AID620 (Sanford-Burnham Center for Chemical Genomics, 2007), this text covers cytotoxicity for 63 molecules.

The structures appear in SMILES notation. The whole screen tested about 87,000 compounds, of which about 360 (0.41%) were called active. This is one part of a sample in which actives are shown more often than they occur. Unmarked numbers belong to inactive results. Rule as the data show it: active = cytotoxicity above about 50%; inactive = the rest.

A short description of the test: cytotoxicity in HT1080 fibrosarcoma cells, cell-based, fluorescence readout (AID 620).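 Also: cells exposed to compound overnight then 4 h with Alamar Blue; 0% = vehicle DMSO and 100% = killing control.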 The conditions noted are these: HT1080 viability, at 10 µM, hits give high values.
Turning to `CCCC1(C)SC(NC(C)=O)=NN1C(C)=O` (stereo not drawn), the cytotoxicity was -1.8%.

On to `CCSc1nnc(NC(=O)c2csc(C)c2)s1`, for which the cytotoxicity was 25.7%.

As to `C=CCn1c(N2C(=O)CC(Cc3ccccc3)C2=O)nc2ccccc21` (stereo not drawn), the cytotoxicity was 5.8%.

Regarding `CSc1nnc(-c2ccccc2)o1`, the cytotoxicity was -3.8%.

`Cc1cccc(N(C)C(=O)COc2cc(=O)n(C)c3ccccc23)c1`: the cytotoxicity was 2%.

Regarding `N#CC1=C2SCC(O)(c3ccccc3)N2C(=O)CC1c1ccccc1` (stereo not drawn), the cytotoxicity is 63.1% (active).

As for `COc1ccc(C(=O)c2ccc(Cl)cc2)c2ccccc12`, the cytotoxicity is -14.8%.

In the case of `CN(C)CCCN1c2ccccc2Sc2ccccc21`, the cytotoxicity is 15.9%.

With `Cc1c(C(N)=O)sc2ncn(CC(=O)N3CCC(C)CC3)c(=O)c12`, the cytotoxicity was 0.9%.

Turning to `CCOC(=O)N1CCN(c2c(N3CCN(c4ccccn4)CC3)c(=O)c2=O)CC1`, the cytotoxicity was -3%.

On to `COc1cc2[nH]cc(C(=O)NCCc3ccccc3)c(=O)c2cc1OC`, for which the cytotoxicity was 5.3%.

As for `O=S(=O)(c1ccc(Oc2ccc(S(=O)(=O)N3CCOCC3)cc2)cc1)N1CCOCC1`, the cytotoxicity was -8.2%.

Regarding `CCCCCCCCCCCCCCCC(O)C(N)CO` (stereo not drawn), the cytotoxicity was 58.2% (active).

On to `Cc1ccc(Nc2cc(C)nn2-c2nc(C)cc(=O)[nH]2)cc1`, for which the cytotoxicity was 65.9% (active).

For `CCCOc1ccc2ccccc2c1/C=N/n1c(C)nnc1-n1nc(C)cc1C`, the cytotoxicity was 61.6% (active).

With `CCOC(=O)c1[nH]c(C)c(C(=O)Nc2ccccc2F)c1C`, the cytotoxicity is 44.7%.

With `CCC1CCCN1Cn1cnc2c([nH]c3ccccc32)c1=O` (stereo not drawn), the cytotoxicity is 2.5%.

For `CCOc1ccc(Br)cc1S(=O)(=O)Nc1ccccc1N1CCOCC1`, the cytotoxicity was 4.5%.

As to `COc1ccc(NC(=O)Cn2nnc(-c3ccccc3NC(=O)c3cccs3)n2)cc1`, the cytotoxicity was -14.1%.

On to `CCC(c1nnnn1C1CCCC1)N1CCN(c2ccccc2F)CC1` (stereo not drawn), for which the cytotoxicity was -20.4%.

For the molecule `COc1cccc(-n2c(Cc3cc(=O)[nH]c(=O)[nH]3)nnc2SCC(=O)N2CCCC2)c1`, the cytotoxicity is 3.9%.

For `Cc1ccnc(NC(=O)c2cc(-n3cnnc3)ccc2Cl)c1`, the cytotoxicity is 12.1%.

For `Cc1cc(NC(=O)COC(=O)c2ccc(NS(=O)(=O)c3ccc(C)c(C)c3)cc2)no1`, the cytotoxicity was -8.8%.

On to `CC1Cc2ccccc2N1S(=O)(=O)c1ccc2c(c1)n(C)c(=O)c(=O)n2C` (stereo not drawn), for which the cytotoxicity was -1.8%.

Consider `CCOC(=O)c1cccc(NC(=O)c2cccnc2)c1`, for which the cytotoxicity was 0.2%.

For the molecule `CCOC(=O)CNc1c(-c2ccc(O)cc2)nc2ccc(Cl)cn12`, the cytotoxicity is 36.6%.

Turning to `CCn1cnc2cc(NS(=O)(=O)c3ccc(C)cc3)ccc21`, the cytotoxicity was 11.7%.

For `COc1cccc(-c2nnc3n2N=C(c2cc(OC)ccc2OC)CS3)c1`, the cytotoxicity is 5.5%.

In the case of `Cc1cccc2cc3c(N)c(C(=O)N4CCOCC4)sc3nc12`, the cytotoxicity is 59% (active).

With `O=C1C=C(N(CCO)CCO)C2(CCCCC2)O1`, the cytotoxicity was -7.3%.

Take `COc1ccc2nc(NCCO)[nH]c2c1`: the cytotoxicity is 3.7%.

For the molecule `COc1cc(C(=O)Nc2nc3ccccc3[nH]2)cc(OC)c1OC`, the cytotoxicity was -3.2%.

As for `Cc1c(C(=O)N2CCOCC2)[nH]c2c1C(=O)CC(c1ccc(Cl)cc1)C2` (stereo not drawn), the cytotoxicity was 5.8%.

Turning to `CCOC(=O)CSc1nc(-c2cccs2)nc2c1c(=O)n(C)c(=O)n2C`, the cytotoxicity is 1.5%.

As for `CCOC(=O)c1[nH]c(C)c(C(=O)OCC(=O)N2CCc3ccccc32)c1C`, the cytotoxicity is 6.7%.

Consider `O=C(O)CCn1c(=O)c2ccccc2c2ccccc2c1=O`, for which the cytotoxicity was 2%.

Regarding `CCOC(=O)CSC1=C(C#N)C(c2ccccc2OC)CC(=O)N1` (stereo not drawn), the cytotoxicity was -1%.

With `c1ccc(-n2nnnc2SCCCSc2nc3ccccc3s2)cc1`, the cytotoxicity was 5.7%.

Regarding `O=C(NC1=NCCS1)c1ccncc1`, the cytotoxicity was -1.5%.

For `CCN(CC)c1ccc2c(c1)OC(N)=C(C#N)C2c1cccnc1` (stereo not drawn), the cytotoxicity is 67.5% (active).

Regarding `COc1ccc(CC(=O)N2CCN(C(=O)c3ccco3)CC2)cc1`, the cytotoxicity was 4.7%.

For `CCOC(=O)C1=C(N)n2c(s/c(=C\c3cccs3)c2=O)=C(C(=O)OCC)C1c1cccs1` (stereo not drawn), the cytotoxicity is 56.3% (active).

With `CCC1=Nc2cc(C(=O)NCCCOC)ccc2Sc2ccccc21`, the cytotoxicity is 68.1% (active).

`COC(=O)CSc1cc(C)nc(SC)n1`: the cytotoxicity is -7.3%.

Consider `COc1ccc(C)c(S(=O)(=O)Nc2ccc(OCC(=O)O)cc2)c1`, for which the cytotoxicity is -3.4%.

Regarding `Cc1cc(N2CCCC2=O)cc(C)c1S(=O)(=O)NCCOc1ccccc1`, the cytotoxicity was 0.6%.

With `CC[Si](CC)(CC)c1c2c(nc3ccc(OC)cc13)-c1cccc(=O)n1C2`, the cytotoxicity was -6.3%.

As to `CCCNC(=O)C1CN(S(=O)(=O)c2ccccc2)CCN1S(=O)(=O)c1ccccc1` (stereo not drawn), the cytotoxicity was 3.1%.

Regarding `N#CC1=C(c2ccccc2)N=P(N2CCOCC2)(N2CCOCC2)N=C1N1CCOCC1`, the cytotoxicity is -10.4%.

For `COc1ccc(N2CCN(C(=O)c3ccc(CS(=O)(=O)c4ccc(OC)cc4)o3)CC2)cc1`, the cytotoxicity is -8.4%.

As to `COc1cc(C(=O)N2CCN(c3cccc(C)c3C)CC2)cc(OC)c1OC`, the cytotoxicity is 62.4% (active).

For `CCOC(=O)c1c(NC(=O)CCl)sc(C(=O)N(CC)CC)c1C`, the cytotoxicity is 53.8% (active).

As for `N#CC1=C2SCC(O)(c3ccccc3)N2C(=O)CC1c1ccccc1F` (stereo not drawn), the cytotoxicity was 4.1%.

Consider `CC1C(=O)CCN(C(C)C)C1C` (stereo not drawn), for which the cytotoxicity is -13.7%.

As to `COc1ccc(OC)c(C2CC(=O)c3c([nH]c(C(=O)OCC4CCCO4)c3C)C2)c1` (stereo not drawn), the cytotoxicity is -5.3%.

For the molecule `Cn1c(=N)n(CC(O)c2ccco2)c2ccccc21` (stereo not drawn), the cytotoxicity was -14.7%.

With `O=C(c1cccc(F)c1)N1CCN(Cc2c[nH]c3ccccc23)CC1`, the cytotoxicity is 2.4%.

Turning to `COCCNc1nnc(SCC(=O)c2ccc3c(c2)OCO3)s1`, the cytotoxicity is 1.3%.

As for `Cc1oc(-c2ccccc2F)nc1CS(=O)(=O)CC(=O)N1CCc2ccccc21`, the cytotoxicity was -3.2%.

Consider `CCCc1nc2sc3ccccc3c(=O)c2c(=O)n1Cc1ccco1`, for which the cytotoxicity was 21%.

On to `COC(=O)c1ccc2c(c1)C(C)(C)C(/C=C/c1ccc(OC)c(OC)c1OC)=[N+]2C`, for which the cytotoxicity is 64.8% (active).

For the molecule `COc1cc(CNc2ccc3c(c2)CCC3)cc(OC)c1O`, the cytotoxicity is -2.4%.

For `Cc1cc(NC(=O)CSc2nnc(-c3cccnc3)n2C)no1`, the cytotoxicity is -4.9%.
